Source: PubChem BioAssay (EPA / NIEHS)
Where “and” joins values, the source holds several entries; their conditions need not be identical. Identical values can stand only once. Calls of active or inactive are those of the source. Rule for the calls, unless noted: active = hit-call score of the fitted dose curve at least 0.9, where 1 is the maximum; inactive = score below 0.9.

What was measured:
[1] = CCTE_Shafer_MEA_dev_per_burst_interspike_interval: CCTE's Neural Network Formation Assay for Burst Interspike Interval, Shafer Lab (AID 2284044);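 note: mean spike spacing inside bursts as AUC over recordings on days 5 7 9 12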;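 for AC50: potency for a decrease of within-burst interspike interval below DMSO level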
Outline: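 Developmental network-formation MEA in primary rat cortical cultures with exposure spanning days 0–12. Within-burst ISI is averaged per well and integrated across recording days by area under the curve, with DMSO as negative control baseline.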

[2] = CCTE_Shafer_MEA_dev_burst_duration_mean: CCTE's Neural Network Formation Assay for Mean Burst Duration, Shafer Lab (AID 2284045);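 for AC50: curve fitted for loss meaning shorter burst duration than DMSO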
Outline: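 Primary rat cortical neurons on 48-well 16-electrode MEA plates, exposed from day 0 with renewal at DIV 5 and 9; spontaneous activity recorded on days 5, 7, 9, 12. Well-mean burst duration across bursting electrodes, collapsed as trapezoidal AUC; DMSO baseline.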

[3] = CCTE_Shafer_MEA_dev_interburst_interval_mean: CCTE's Neural Network Formation Assay for Mean Interburst Interval, Shafer Lab (AID 2284046);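 note: well-mean interburst interval of bursting electrodes as AUC over four recording days; curve fitted for decrease in interburst interval relative to DMSO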
Outline: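 Primary rat cortical neurons on PEI-coated 48-well MEA plates (laminin added with cells at plating) (16 electrodes/well), exposed from plating day 0 with renewal at DIV 5 and 9. Mean inter-burst interval averaged over bursting electrodes, AUC across days 5, 7, 9, 12; DMSO baseline.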

[4] = CCTE_Shafer_MEA_dev_inter_network_spike_interval_mean: CCTE's Neural Network Formation Assay for Mean Inter-network Spike Interval, Shafer Lab (AID 2284047);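 for AC50: potency for a decrease in mean inter-network spike interval below DMSO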
Outline: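 Mean time between consecutive network-spike peaks, recorded extracellularly (adaptive spike detection) on DIV 5, 7, 9 and 12, summarized as trapezoidal AUC. Rat cortical cultures on MEAs dosed continuously days 0–12, re-dosed at feeds; loss-of-signal fit relative to DMSO.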

[5] = CCTE_Shafer_MEA_dev_network_spike_number: CCTE's Neural Network Formation Assay for Number of Network Spikes, Shafer Lab (AID 2284048);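 note: synchronized bursts across electrodes counted on days 5 7 9 12 and integrated as AUC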;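 for AC50: fit as a loss of signal meaning fewer network spikes than DMSO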
Outline: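 Primary rat cortical neurons on PEI/laminin 48-well MEA plates, dosed from plating day 0 for 12 days, renewed at DIV 5 and 9. Network spike counts recorded DIV 5, 7, 9, 12, collapsed as trapezoidal AUC; DMSO baseline.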

[6] = CCTE_Shafer_MEA_dev_network_spike_peak: CCTE's Neural Network Formation Assay for Mean Number of Electrodes in Network Spike, Shafer Lab (AID 2284049);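 for AC50: fitted for loss of signal meaning fewer electrodes in network spikes than DMSO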
Outline: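 Network-spike peak electrode count from recordings on days 5, 7, 9 and 12 was combined as trapezoidal area under the curve. Rat cortical cultures were treated continuously from plating, with compound renewed at each feed (DIV 5, 9); fits versus DMSO.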

[7] = CCTE_Shafer_MEA_dev_spike_duration_mean: CCTE's Neural Network Formation Assay for Mean Spike Duration, Shafer Lab (AID 2284051);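 note: mean network spike duration pooled as area under curve over DIV 5 to 12 recordings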;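 for AC50: potency for a decrease in mean network spike duration versus DMSO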
Outline: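 Spontaneous activity was recorded on days 5, 7, 9 and 12 from rat cortical cultures grown on microelectrode arrays and dosed continuously from day 0, with media and compound renewed after the DIV 5 and 9 recordings. Network-spike duration was collapsed by area under the curve.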

[8] = CCTE_Shafer_MEA_dev_network_spike_duration_std: CCTE's Neural Network Formation Assay for Standard Deviation of Network Spike Duration, Shafer Lab (AID 2284052);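 note: hits are decreases in network spike duration SD versus DMSO vehicle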
Outline: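 Network spike duration variability was collapsed across recordings on days 5, 7, 9 and 12 by trapezoidal area-under-curve and fitted downward against DMSO. Cultures were rat cortical neurons on PEI-coated MEA plates, dosed continuously from plating, refed with compound DIV 5/9.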

[9] = CCTE_Shafer_MEA_dev_per_network_spike_spike_number_mean: CCTE's Neural Network Formation Assay for Mean Number of Spikes in a Network Spike, Shafer Lab (AID 2284053);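 for AC50: fitted as decrease in spikes per network spike relative to DMSO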
Outline: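 Mean spike count within each network spike, taken in a 0.05 s window at its peak, was recorded on days 5, 7, 9 and 12 and integrated as trapezoidal area under the curve. Rat cortical cultures on MEA plates received continuous compound from day 0, refreshed at medium changes on DIV 5 and 9.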

DIO2 (gene 1734) = assay: CCTE_GLTED_hDIO2: CCTE's human Deiodinase 2 (DIO2) Inhibition Assay, Great Lakes Toxicology and Ecology Division (GLTED) Lab (AID 2284050; active = hit-call score of the fitted dose curve at least 0.9, where 1 is the maximum)
Outline: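 hDIO2 enzyme + test chem, 3 h → free iodide from substrate; step 2: Sandell-Kolthoff (Ce IV reduction by As, iodide-catalysed), spectrophotometric read. Triplicate plates; DMSO = baseline.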

Measured: AC50

CC(C)Cc1ccc(C(C)C(=O)O)cc1 (stereo not drawn)
active: [3] 962 nM | [6] 15000 nM
not listed: DIO2 (gene 1734)
inactive: all other assays above

CCCCC/C=C\C=C\C(=O)OCC
active: DIO2 (gene 1734) 44.2 µM

C=C(C)C(=O)OCCC(C)OC(=O)C(=C)C (stereo not drawn)
active: DIO2 (gene 1734) 49.6 µM

N#CCCNCCC#N
not listed: DIO2 (gene 1734)
inactive: all other assays above

c1ccc2scnc2c1
not listed: DIO2 (gene 1734)
inactive: all other assays above

N[C@@H](CCC(=O)O)C(=O)O
not listed: [5] | DIO2 (gene 1734)
inactive: all other assays above

CC/C(=C(\c1ccccc1)c1ccc(OCCN(C)C)cc1)c1ccccc1
active: [1] 307 nM | [2] 30.4 nM | [3] 1030 nM | [4] 57.8 nM | [5] 1870 nM | [6] 209 nM | DIO2 (gene 1734) 46.5 µM and 46.3 µM | [7] 350 nM | [8] 273 nM | [9] 66.8 nM

C[C@]12CC[C@@H]3c4ccc(O)cc4CC[C@H]3[C@@H]1CC[C@@H]2O
not listed: DIO2 (gene 1734)
inactive: all other assays above

O=C(c1ccc(OCCN2CCCCC2)cc1)c1c(-c2ccc(O)cc2)sc2cc(O)ccc12
active: DIO2 (gene 1734) 99.1 µM

CCCCC(CC)COC(=O)COc1ccc(Cl)cc1C (stereo not drawn)
not listed: DIO2 (gene 1734)
inactive: all other assays above

CCCCCCCCOC(=O)c1ccc(O)cc1
active: DIO2 (gene 1734) 92.9 µM

CC(=O)OC/C=C(C)/C=C/C=C(C)/C=C/C1=C(C)CCCC1(C)C
active: DIO2 (gene 1734) 52.6 µM
